Laboratory results as given in PMC4336329 (PLoS ONE, 2015).
In all, about 310,000 compounds went through this assay and about 2,200 (0.71%) showed an effect of 50% or more. The effect is printed as a negative number. What follows is part of a selection rich in strong results, with near analogues and random picks from the rest.

Biological target: human ether-à-go-go-related gene (hERG) potassium channel (human, UniProt Q12809)
Assay: primary screen, population patch clamp on CHO cells stably expressing hERG; higher = less effect of the substance

Sequence of human ether-à-go-go-related gene (hERG) potassium channel (Q12809 whole entry, looked up): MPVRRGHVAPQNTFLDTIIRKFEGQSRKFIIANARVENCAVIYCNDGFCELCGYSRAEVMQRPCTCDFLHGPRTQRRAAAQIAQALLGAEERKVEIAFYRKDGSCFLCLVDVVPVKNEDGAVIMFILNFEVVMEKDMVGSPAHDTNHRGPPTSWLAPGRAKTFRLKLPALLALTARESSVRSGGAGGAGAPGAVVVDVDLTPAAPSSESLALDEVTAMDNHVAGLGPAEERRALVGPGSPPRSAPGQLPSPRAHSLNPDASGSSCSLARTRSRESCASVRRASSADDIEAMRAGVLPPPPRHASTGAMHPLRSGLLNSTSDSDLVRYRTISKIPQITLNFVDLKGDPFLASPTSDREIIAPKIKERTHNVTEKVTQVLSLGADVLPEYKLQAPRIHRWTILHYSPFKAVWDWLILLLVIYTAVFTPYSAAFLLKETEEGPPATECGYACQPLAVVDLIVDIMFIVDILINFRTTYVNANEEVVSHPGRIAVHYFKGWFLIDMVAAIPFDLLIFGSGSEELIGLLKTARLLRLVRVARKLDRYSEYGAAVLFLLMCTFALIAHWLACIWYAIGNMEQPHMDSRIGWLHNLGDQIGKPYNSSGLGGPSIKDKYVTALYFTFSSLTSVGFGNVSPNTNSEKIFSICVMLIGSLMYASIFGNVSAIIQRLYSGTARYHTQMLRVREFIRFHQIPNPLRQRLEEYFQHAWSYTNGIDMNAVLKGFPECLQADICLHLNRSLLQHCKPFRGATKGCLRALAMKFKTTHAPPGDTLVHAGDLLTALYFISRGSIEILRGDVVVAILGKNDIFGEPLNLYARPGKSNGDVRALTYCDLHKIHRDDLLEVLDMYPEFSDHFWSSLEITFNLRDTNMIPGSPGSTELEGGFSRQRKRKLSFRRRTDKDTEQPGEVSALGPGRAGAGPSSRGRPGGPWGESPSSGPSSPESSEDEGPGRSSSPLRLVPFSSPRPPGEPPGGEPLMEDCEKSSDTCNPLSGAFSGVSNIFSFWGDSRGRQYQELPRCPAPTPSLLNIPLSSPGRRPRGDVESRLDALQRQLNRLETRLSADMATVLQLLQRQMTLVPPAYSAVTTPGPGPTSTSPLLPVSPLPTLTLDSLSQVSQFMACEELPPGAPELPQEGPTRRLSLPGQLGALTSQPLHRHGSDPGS

Point of comparison: `CCN1CCN(c2ccc(S(=O)(=O)N3CCCCC3)cc2NC(=O)c2cc3ccccc3o2)CC1`, “hERG current change (%, negative = inhibition) at 1uM” value 0.811%. Against it:
- CCOc1ccc(C(=O)CCC(=O)N2CCC(C(=O)OC)CC2)cc1 — higher, 10.1%
- CC1=C(C(=O)Nc2ccccc2F)C(c2ccsc2)C2=C(CC(C)(C)CC2=O)N1 (stereo not shown) — higher, 1.33%
- C=CCNC(=O)C1CCN(c2cc(C)nc(-c3ccccc3)n2)CC1 — lower, -12.2%
- Cc1cc(N2CCC(C(=O)NCC3CC3)CC2)nc(-c2ccccc2)n1 — lower, -53%
- C#CCNC(=O)C1CCN(c2cc(C)nc(-c3ccccc3)n2)CC1 — lower, -8.78%
- Cc1nn(CC(=O)OCC(=O)Nc2ccccc2[N+](=O)[O-])c(C)c1[N+](=O)[O-] — higher, 7.87%
- CCCCn1c(N)c(N(CCOC)C(=O)c2ccc(OCc3c(C)noc3C)cc2)c(=O)[nH]c1=O — higher, 19%
- O=C(CN1CCN(C(C(=O)Nc2ccc(F)cc2)c2ccccc2)CC1)NC1CC1 (stereo not shown) — lower, -2.24%
- Cc1ccc(NC(=O)C(c2ccccc2)N2CCN(CC(=O)NC3CC3)CC2)cc1Cl (stereo not shown) — lower, -2.31%
- O=C(CN1CCN(C(C(=O)Nc2ccc(Cl)cc2C(F)(F)F)c2ccccc2)CC1)NC1CC1 (stereo not shown) — lower, -50.1%
- COc1ccc(N(C(=O)Cn2nnc3ccccc32)C(C(=O)NC(C)(C)C)c2ccc(OC)c(O)c2)cc1 (stereo not shown) — higher, 14.6%
- Cc1ccc(N2C(=O)C3CC(c4ccccc4)=C4C5C=CC(C6C(=O)N(c7ccc(C)cc7C)C(=O)C56)C4C3C2=O)c(C)c1 (stereo not shown) — higher, 3.95%
- Cc1ccc(N2C(=O)C3C4CC(=O)C(c5ccccc54)C3C2=O)cc1 (stereo not shown) — higher, 4.46%
- Cc1ccc(N2C(=O)C3CC(c4ccccc4)=C4C5C=CC(C6C(=O)N(c7ccc(C)cc7)C(=O)C56)C4C3C2=O)cc1 (stereo not shown) — lower, -74.5%
- Cn1c(SCC(=O)NC2CC2)nnc1-c1ccccc1 — higher, 6.86%
- CN(C)/C=N/c1ncc(C(=O)c2ccc(Cl)cc2Cl)s1 — lower, -4.09%
- Cc1cccc(Nc2cc(C)nc3ccccc23)c1.Cl — lower, -33.5%
- COc1cccc(Nc2cc(C)nc3ccccc23)c1 — lower, -65.2%
- COc1ccc(Nc2cc(C)nc3ccccc23)cc1.Cl — lower, -15.6%
- Cc1ccc(-n2c(C)cc(C(=O)CSc3nnc4ccccn34)c2C)cc1 — higher, 0.977%
- O=C(NC1CCCCC1)C1CCN(c2nnnn2-c2ccccc2)CC1 — higher, 3.39%
- COc1ccc(/C=C2\N=C3CCCCCN3C2=O)cc1OC — higher, 14.8%
- OC(COc1cccc2ccccc12)CN1CCCC1 (stereo not shown) — lower, -1.17%
- COc1ccc(N2CCN(CC(O)COc3ccc(C)cc3C)CC2)cc1.Cl (stereo not shown) — lower, -54.6%
- CC(=O)c1ccccc1OCC(O)CN1CCN(CCN2C(=O)c3cccc4cccc(c34)C2=O)CC1 (stereo not shown) — lower, -73.5%
- Cc1cccc(OCC(O)CN2CCN(CCN3C(=O)c4cccc5cccc(c45)C3=O)CC2)c1C (stereo not shown) — higher, 15.1%
- COc1cccc(OCC(O)CN2CCN(c3ccc(Cl)cc3)CC2)c1 (stereo not shown) — lower, -14.1%
- Cc1ccccc1OCC(O)CN1CCN(c2ccc(Cl)cc2)CC1 (stereo not shown) — lower, -58.2%
- OC(COc1cccc2ccccc12)CN1CCN(c2ccc(Cl)cc2)CC1 (stereo not shown) — lower, -1.91%
- Cc1ccccc1OCC(O)CN1CCN(CCN2C(=O)c3cccc4cccc(c34)C2=O)CC1 (stereo not shown) — lower, -17.3%
- COc1ccc(N2CCN(CC(O)COc3cc(C)ccc3C)CC2)cc1.Cl (stereo not shown) — lower, -9.86%
- COc1ccc(N2CCN(CC(O)COc3cc(C)cc(C)c3)CC2)cc1.Cl (stereo not shown) — lower, -17.5%
- C=C1CC(C)OC(c2ccccc2OCC(O)CN2CCCCC2)C1 (stereo not shown) — lower, -63.3%
- Cc1ccccc1OCC(O)CN1CCCCC1.Cl (stereo not shown) — higher, 16.2%
- O=C(COC(=O)c1nc(Cl)c(Cl)c(Cl)c1Cl)NCc1ccccc1 — higher, 3.59%
- Cc1ccc(OCCNS(=O)(=O)c2ccc(N3CCCC3=O)cc2)cc1 — higher, 7.63%
- Cc1sc2nc(NCCO)[nH]c(=O)c2c1C — higher, 14.6%
- CS(=O)(=O)c1cccc(-c2nnc(NC(=O)C3=COCCO3)o2)c1 — higher, 0.983%
- Nc1c(C(=O)c2ccc(Cl)cc2)oc2ccccc12 — higher, 18%
- O=C(Nc1ccccc1)C1=C[C@H](c2ccccc2)C[C@H](OCCCCO)O1 — higher, 12.7%
- Cc1nc(N2CCN(S(=O)(=O)c3ccccc3)CC2)c2cc(-c3ccccc3)sc2n1 — higher, 2.54%
- c1ccc2c(c1)nnn2Cc1nnc2sc(-c3ccc4c(c3)OCCO4)nn12 — higher, 9.84%
- COC(=O)c1cccc(OCC(O)Cn2ccnc2)c1 (stereo not shown) — higher, 0.869%
- Cc1ccccc1OCC(O)CN1CCN(C)CC1.Cl (stereo not shown) — higher, 5.66%
- Cc1ccccc1OCC(O)CN1CCN(CC(O)COc2ccccc2C)CC1 (stereo not shown) — lower, -50.4%
- Cc1ccccc1OCC(O)CN1CCC(C)CC1.Cl (stereo not shown) — lower, -6.73%
- Cc1ccc2oc(=O)c3cnn(CC(=O)N4CCCc5ccccc54)c3c2c1 — higher, 4.39%
- CCn1c(SCC(=O)c2c(N)n(C)c(=O)n(C)c2=O)nnc1-c1ccccc1 — higher, 14.2%
- CN(C)Cc1c(O)ccc2occ(C(=O)c3ccc(F)cc3)c12 — lower, -57.5%
- Cc1ccc(C(=O)c2coc3ccc(O)c(CN(C)C)c23)cc1.Cl — lower, -16.2%
- CCN(CC)Cc1c(O)ccc2occ(C(=O)c3ccccc3)c12 — lower, -57.3%
- CN1CCN(Cc2c(O)ccc3occ(C(=O)c4ccccc4)c23)CC1 — lower, -14.3%
- COc1ccc(OC)c(C(=O)c2coc3ccc(O)c(CN(C)C)c23)c1.Cl — higher, 9.87%
- CCN(CC)Cc1c(O)ccc2occ(C(=O)c3ccc(OC)cc3)c12 — lower, -64.2%
- CN(C)Cc1c(O)ccc2occ(C(=O)c3ccccc3)c12 — lower, -16.4%
- COc1ccc2occ(C(=O)c3coc4ccc(O)c(CN(C)C)c34)c2c1.Cl — lower, -29.5%
- COc1ccc(C(=O)c2coc3ccc(O)c(CN(C)C)c23)cc1 — lower, -29.3%
- Cc1ccc(-c2nc3cccnc3o2)cc1NC(=O)COc1ccc(C(C)(C)C)cc1 — higher, 7.31%
- COc1ccc(S(=O)(=O)Nc2ccc(Cc3ccncc3)cc2)cc1OC — higher, 7.28%
- COc1cc(NC(=O)c2ccc(F)cc2)c(OC)cc1NC(=O)CN1CCOCC1 — higher, 3.57%
- O=C(CN1C(=O)NC2(CCCCC2)C1=O)NCCC1=CCCCC1 — higher, 14.5%
- COC(=O)c1cc(S(=O)(=O)N2CCCCCC2)c[nH]1 — higher, 12.4%
- Cc1c(C(=O)Nc2nccs2)oc2ccc(F)cc12 — higher, 14.5%
- CCC(C(=O)N1CCN(Cc2ccc3c(c2)OCO3)CC1)n1c(=O)[nH]c2ccccc2c1=O (stereo not shown) — lower, -8.55%
- CCN1CCc2c(C#N)c(N3CCCCC3)nc(N3CCOCC3)c2C1 — higher, 12.1%
- CCCN1C(=O)C2(C(C(=O)c3ccc(C)o3)=C(O)C(=O)N2CCCOC)c2ccccc21 (stereo not shown) — higher, 7.99%
- COc1cc2oc3ccccc3c2cc1N(CC(=O)N(C)C)S(=O)(=O)c1ccccc1 — lower, 0.641%
- COc1cc2c(cc1OC)CN(c1nc(CN3CCCC3)nc3sc(C)c(C)c13)CC2 — lower, -22.9%
- c1ccc2c(c1)CCN(c1nc(CN3CCOCC3)nc3sc4c(c13)CCCC4)C2 — higher, 14.5%
- COc1cc2c(cc1OC)CN(c1nc(CN3CCOCC3)nc3sc4c(c13)CCC(C)C4)CC2 (stereo not shown) — higher, 5.29%
- COc1cc2c(cc1OC)CN(c1nc(CN3CCOCC3)nc3sc4c(c13)CCCC4)CC2 — lower, -54%
- COc1cc2c(cc1OC)CN(c1nc(CN3CCCCC3)nc3sc4c(c13)CCCC4)CC2 — lower, -57.3%
- Clc1nc(CN2CCCCC2)nc2sc3c(c12)CCCC3 — higher, 7.88%
- Cc1cccc(C)c1NC(=S)NN(Cc1ccccc1)c1ccccc1 — higher, 10.3%
- COc1ccc(CNC(=O)CSc2nnc(-c3cccnc3)n2N)cc1 — higher, 7.27%
- CCN(CC(=O)Nc1ccc(NC(C)=O)cc1)C(=O)COc1ccc(C(=O)c2ccccc2)cc1 — higher, 10.3%
- CCN1CCN(c2ccc(S(=O)(=O)N3CCCCC3)cc2NC(=O)/C=C/c2ccc(OC(F)F)cc2)CC1 — lower, -1.19%
- COc1ccc(S(=O)(=O)N2CCCCC2)cc1NC(=O)c1ccc([N+](=O)[O-])o1 — higher, 12.4%
- CCN1CCN(c2ccc(S(=O)(=O)N3CCCCC3)cc2NC(=O)c2ccc(OC(F)F)cc2)CC1 — lower, -56.4%
- CCN1CCN(c2ccc(S(=O)(=O)N3CCCCC3)cc2NC(=O)c2ccc(F)cc2)CC1 — lower, -16.7%
- CCN1CCN(c2ccc(S(=O)(=O)N3CCCCC3)cc2NC(=O)c2ccc([N+](=O)[O-])o2)CC1 — lower, -73.3%
- CCN1CCN(c2ccc(S(=O)(=O)N3CCCCC3)cc2NC(=O)c2ccc([N+](=O)[O-])s2)CC1 — lower, -13.8%
- CCN1CCN(c2ccc(S(=O)(=O)N3CCCCC3)cc2NC(=O)c2ccc(C)o2)CC1 — lower, -62.4%
- CCN1CCN(c2ccc(S(=O)(=O)N3CCCCC3)cc2NC(=O)c2ccccc2)CC1 — lower, -15.6%
